# Many of the other results were omitted from the sample, so hits are more common in it than they were.
# Pf Dd2 growth = inhibitors of Plasmodium falciparum Dd2 growth. Potency, µM (top dose mostly 28.9 µM), for the others: at the top dose activity, negative = inhibition, usual class: inhibitors. P. falciparum Dd2 growth, SYBR Green, 72 h. AID 1347417. 120,000 tested, 4.3% active; active = well fitted inhibition curve with a large enough effect;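 note: plate controls were DMSO vehicle for no effect and reference drug for full effect; nearly all actives have a fitted effect of over 65% in size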
#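 Infected erythrocytes (Dd2, 0.3% parasitemia, 2.5% hematocrit final) are added to compound in RPMI-1640/Albumax II medium, grown 72 h at 37C in low oxygen, then lysed with saponin/Triton-X containing SYBR Green and read by fluorescence.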
# * = called active by the depositor; i = inactive; ! = not active in a repeat; [ ] = dose if it differs, or a comment. Potency is the fitted concentration of half-maximal effect.
SMILES,Pf Dd2 growth
O=C(c1ccccc1F)N1CCC(c2nn(Cc3ccccc3)c(=O)[nH]2)CC1,27%
COc1ccc(CCC(=O)N2CCC(Oc3ccc(-c4noc(C)n4)cc3)C2)cc1 (stereo not given),14%[5.79 µM]
O=C(NC1CCCCC1)O[C@@H]1CO[C@H]2[C@@H]1OC[C@@H]2n1nnnc1SCc1ccco1,i
COc1ccccc1[C@@H]1CN(C(=O)Cc2nonc2C)C[C@H]1C(=O)O,-11%
O=C(NC1CCc2ccccc21)c1ccc(CN2C(=O)NC3(CCOCC3)C2=O)cc1 (stereo not given),i
CCn1ccc(C(=O)N2CCC(Cc3nncn3CC3CC3)CC2)n1,i
N#CC1CCN(C(=O)C2(c3ccc(Cl)cc3)CCOCC2)CC1,-5%
CN(C)c1ccc(Nc2nc3ccccc3n3nnnc23)cc1,7.9µM*
CCCC1=Nc2cc(C(=O)NCCc3ccccc3)ccc2Sc2ccc(C)cc21,6.3µM*!
Cc1cccc(S(=O)(=O)c2cn(Cc3ccccc3)c3cc(N4CCC(C)CC4)c(F)cc3c2=O)c1,10µM*
CNC(=O)N1C[C@@H](Oc2ccccc2)C[C@H]1C(=O)N1CCOCC1,-9%
CS(=O)(=O)c1ccc(CN2CCN(c3ncc(F)cn3)CC2)cc1,-6%
O=C(Cc1c[nH]c2ccccc12)NC1CCc2nn(CC3CC3)c(=O)n2CC1 (stereo not given),13%
COc1cc(Cl)c(C)cc1NC(=O)c1cn(C2CCCC2)c(=O)c2c1c1ccccc1n2C,-10%
CC(=O)N1CCC(N2CC[C@@H](CO)N(C)c3ncccc3C2)CC1,0%[44.1 µM]
Cn1cccc1CN1CCCN(S(C)(=O)=O)C(c2ccccc2)CC(=O)NCC1 (stereo not given),-9%
O=C(NCc1cccs1)c1ccc(CSc2nc3ccncc3n2Cc2ccccc2F)cc1,13µM*
CCN1c2cc(C(=O)Nc3ccc(Cl)c(F)c3)ccc2C(=O)N2CCCCC21 (stereo not given),-24%
C[C@@H](NC(=O)c1ccc2c(c1)OCO2)c1onc(-c2ccc(F)cc2)c1C(=O)O,17%[44.1 µM]
COc1ccc(-c2cc(N3CCCC(NC(=O)c4cc(C)cc(C)c4)C3)n[nH]2)cc1 (stereo not given),8.9µM*
CC1(C)[C@H]2CC[C@@H](CNC(=O)c3ccc(F)cc3)[C@@H]1C2,11µM*
CCOC(=O)c1c(C)oc2nc(C)nc(NCC3CCN(Cc4ccc(C)cc4)CC3)c12,7.1µM*
O=C(COc1ccccc1)N1CCC2(CC1)CC(N(Cc1ccccc1)C1CC1)CCO2 (stereo not given),3.2µM*
C=CCNC(=O)Cc1ccc(N(Cc2ccc(C)cc2)C(=O)c2ccco2)cc1,-2%
CC(C)CC1=NC2(CCN(C(=O)c3cccc(N(C)C)c3)CC2)C(=O)N1,-2%
SMILES,Pf Dd2 growth
COCC1CN(C(C)=O)CC12CCN(S(=O)(=O)c1ccc(F)c(C)c1)CC2 (stereo not given),22%
Cc1cc(=O)n(CC(=O)Nc2ccc(Br)cc2F)c(N(C)Cc2ccccc2)n1,i
O=C(c1cccc(Cl)c1)N1CCC(n2c(=O)[nH]c3ccccc32)CC1,1%
CCC(=O)N1CCc2c(C(=O)Nc3ccc(OC)cc3OC)cccc21,-21%
O=C(COc1ccccc1)Nc1ccc([C@@H](O)[C@H]2COCC(=O)N2)cc1,i
COc1ccc(-c2nc3c(C)cccc3cc2CN2CCC(O)CC2)cc1OC,-7%
NS(=O)(=O)c1ccc(CNC(=O)Cn2nc3c(cc2=O)CCCCC3)cc1,-13%
CC(CCc1ccccc1)NC(=O)Cn1ccn2nc3c(c2c1=O)CCCC3 (stereo not given),-18%
CCN(C(=O)C1CCN(S(=O)(=O)c2ccc3c(c2)CCCN3C(C)=O)CC1)c1cccc(C)c1,13µM*
Nc1c(C(=O)NCc2ccc(Cl)cc2Cl)nnn1Cc1ccc(Br)cc1,i
CCc1ccc(S(=O)(=O)c2c(C(=O)c3ccc(C)c(C)c3)cnc3ccccc23)cc1,4µM*
COc1ccc(-c2cc(C[C@H]3CNCC[C@H]3CC(=O)N3CCN(c4ccccc4OC)CC3)no2)cc1,-26%
CCn1nc(C)c(CCC(=O)NC2CCCc3c2[nH]c2ccccc32)c1C (stereo not given),-24%
Cc1ccc2c(C(=O)Nc3ccc(Cl)nc3)cnn2c1,-14%[44.1 µM]
Cn1nccc1C(=O)N1CCCCCCNC(=O)[C@@H]2CCCC[C@@H]21,4%
O=C(NCc1ccc2c(c1)OCO2)c1ccc2c(c1)N(Cc1ccccc1)C(=O)c1ccccc1S2=O (stereo not given),30%
Cc1ccc(CNC(=O)c2nnn(Cc3ccc(F)cc3)c2N)cc1,3.2µM*
Cc1nc2ccc(S(=O)(=O)NCC(=O)Nc3ccc(C)c(Cl)c3)cc2s1,i
CSc1cccc(NC(=O)CN2C(=O)NC3(CCC(C)CC3)C2=O)c1 (stereo not given),i
O=c1cc(CCn2cccn2)nc(-c2ccc(CN3CCC[C@@H](O)C3)cc2)[nH]1,-12%
Cc1cccc(-c2nocc2CCC(=O)NC2CCN(Cc3ccccc3)CC2)c1,i
O=C(Cn1ccn2nc(-c3ccccc3)c(CO)c2c1=O)Nc1ccc(Cl)cc1F,4%
CC(=O)NC1(C)CCN(Cc2cccc(-c3cccc4ncccc34)c2)C1 (stereo not given),i
COc1ccc(C(=O)N2CCC(N3C(=O)CCC3C(=O)NC(C)C)CC2)cc1OC (stereo not given),15%
COc1ccc(NC(=O)C2=C(C)Nc3ncnn3C2c2ccccn2)cc1 (stereo not given),12%
SMILES,Pf Dd2 growth
Cc1ccc(CNC(=O)c2cccn2-c2nnc(N3CCCC3)s2)cc1,i
CCO[C@H]1CN(C(=O)CCc2ccc(-c3ccccc3)cc2)C[C@@H]1O,-12%
O=C(NCc1ccccc1)C1CCN(c2cnc3nccnc3c2)CC1,i
Cc1nc(C(=O)NC2CC(c3cc(N4CCC(O)C4)ncn3)C2)cs1 (stereo not given),-31%
O=C(c1ccccn1)N1CCCC2(CNc3ccccc3[S+](=O)([O-])N2)C1 (stereo not given),10%
COc1ccc(CN2CCn3c(nn(-c4ccc(C(F)(F)F)cc4)c3=O)C2)cc1,-7%
CCOc1ccc(C(=O)NCCn2cc(SCC(=O)Nc3ccccc3)c3ccccc32)cc1,4.5µM*
Cc1c(F)cccc1NC(=O)N1CCCC(c2noc(COc3ccccc3F)n2)C1 (stereo not given),i
Cn1nc(C(=O)N2CCCC(CNC(=O)c3ccc(-c4ccccc4)cc3)C2)ccc1=O (stereo not given),-14%
CN(C)C[C@@H]1CN(C2CCOCC2)C[C@H]1NS(=O)(=O)c1ccc(C#N)cc1,i
O=C1CC(C(=O)O)C2(CCN(C(=O)c3ccc4c(c3)OCO4)CC2)N1 (stereo not given),5%
CCN(CC)C1CCOC2(CCN(C(=O)c3sc(C)nc3C)CC2)C1 (stereo not given),47%
CC(C)N1CCC[C@H]1c1nc(-c2ccc(N3CCN(C)CC3)nc2)no1,10µM*
CCn1nccc1C(=O)N1CCCN(S(C)(=O)=O)c2ccccc21,i
CCc1cc(C(=O)N2CCCC(c3nnc(Cn4ccnc4)n3C)C2)ccn1 (stereo not given),-11%
O=C(Nc1cccc(Cl)c1)N1CC(n2cc(COc3ccccc3)nn2)C1,7.9µM*
CCn1c(CN(C)C)nnc1C1CCN(C(=O)CN(C)c2ccccc2)CC1,7%
COCc1cc(C)nc2sc3c(c12)NC(c1ccc(O)c(OC)c1)N(c1ccccc1)C3=O (stereo not given),-9%
CN1CCOC[C@H]1c1ncc(-c2ccc(F)cc2F)[nH]1,i
CC1(C)[C@H](Cc2cc(CCO)on2)C[C@@H]1N(S(C)(=O)=O)S(C)(=O)=O,-4%[44.1 µM]
